Results published in the supplement of paper PMC10849652.
Of roughly 8,800 targets only a part is listed; those with a hit were picked by preference. About 0.5% of all pairs of compound and target were hits. Unmarked numbers belong to inactive results.

Columns and labels:
Test in all cases: log2 fold change, soluble protein after heating vs DMSO (PISA); higher = thermal stabilisation; K562 lysate, 10 uM; active = over 0.2 and 3.5 SD of the protein, either way, in both replicates (recomputed)
[1] = compound: CN1CC[C@H](c2c(O)cc(O)c3c(=O)cc(-c4ccccc4Cl)oc23)[C@H](O)C1 [alvocidib]
Procedure, shortened: (§1)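 The values are log-two fold changes in thermal stability compared with solvent controls and come from duplicates. They were obtained by TMTpro 16plex LC-MS/MS, with channel sums equalised, on the supernatant after 21,000xg for 90 min. That supernatant came from crude K562 extract at 1 mg/mL protein treated with 10 μM compound for 30 min, heated for 3 min across 48°C-58°C, pooled and brought to 0.5% NP-40 at 4°C.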

[2] = compound: CN1CCc2c(c3ccccc3n2Cc2ccc(C(=O)NO)cc2)C1 [Tubastatin A]
Procedure, shortened: as §1

[3] = compound: COC(=O)N[C@@H](C)CNc1nccc(-c2cn(C(C)C)nc2-c2cc(Cl)cc(NS(C)(=O)=O)c2F)n1 [encorafenib]
Procedure, shortened: as §1

[4] = compound: COC(=O)[C@H](CCSC)NC(=O)C1=C(C=C(C=C1)NC[C@H](CS)N)C2=CC=CC=C2
Procedure, shortened: as §1

[5] = compound: COc1cc(Nc2ncc3c(n2)-c2ccc(Cl)cc2C(c2c(F)cccc2OC)=NC3)ccc1C(=O)O [alisertib]
Procedure, shortened: as §1

[6] = compound: COc1cc2nc(-c3cc(F)ccc3O)nc(N[C@@H]3CNC[C@H]3C(C)(C)O)c2cc1OC
Procedure, shortened: as §1

[7] = compound: COc1cc2ncnc(Nc3ccc(F)c(Cl)c3)c2cc1OCCCN1CCOCC1 [gefitinib]
Procedure, shortened: as §1

[8] = compound: CS(=O)(=O)CCNCc1ccc(-c2ccc3ncnc(Nc4ccc(OCc5cccc(F)c5)c(Cl)c4)c3c2)o1 [lapatinib]
Procedure, shortened: as §1

[9] = compound: CS(=O)(=O)N1CCN(Cc2cc3nc(-c4cccc5[nH]ncc45)nc(N4CCOCC4)c3s2)CC1 [pictilisib]
Procedure, shortened: as §1

[10] = compound: C[C@@H](Oc1cc(-c2cnn(C3CCNCC3)c2)cnc1N)c1c(Cl)ccc(F)c1Cl [crizotinib]
Procedure, shortened: as §1

[11] = compound: C[C@H](C1=CC=C(C=C1)C(=O)NC2=C3C=CNC3=NC=C2)N
Procedure, shortened: as §1

[12] = compound: Cc1cc(Nc2cc(CN3CCOCC3)c3nc(C)c(Cc4ccc(Cl)cc4F)n3n2)n[nH]1 [gandotinib]
Procedure, shortened: as §1

[13] = compound: Cc1cc(Nc2cc(N3CCN(C)CC3)nc(Sc3ccc(NC(=O)C4CC4)cc3)n2)n[nH]1 [tozasertib]
Procedure, shortened: as §1

[14] = compound: Cc1ccc(-n2nc(C(C)(C)C)cc2NC(=O)Nc2ccc(OCCN3CCOCC3)c3ccccc23)cc1 [doramapimod]
Procedure, shortened: as §1

[15] = compound: Cc1ccc(NC(=O)c2ccc(CN3CC[C@H](N(C)C)C3)c(C(F)(F)F)c2)cc1Nc1nccc(-c2cncnc2)n1 [bafetinib]
Procedure, shortened: as §1

[16] = compound: Cc1cccc(CC(=O)N2CCc3c2ccc(-c2cn(C)c4ncnc(N)c24)c3F)n1
Procedure, shortened: as §1

[17] = compound: CNC(=O)C1=CC=CC=C1NC2=NC(=NC=C2Cl)NC3=C(C=C(C=C3)N4CCOCC4)OC
Procedure, shortened: as §1

[18] = compound: CNc1nc(-c2ccc3c(N)n[nH]c3c2)cc(N2C[C@@H](C(=O)NC3CCCCC3)CC[C@H]2C)n1
Procedure, shortened: as §1

[19] = compound: C[C@H](Nc1ncnc2nc[nH]c12)c1cc2cccc(Cl)c2c(=O)n1-c1ccccc1 [duvelisib]
Procedure, shortened: as §1

[20] = compound: CNC(=O)c1ccc(Nc2ncc(C(F)(F)F)c(NCc3nccnc3N(C)S(C)(=O)=O)n2)cc1 [defactinib]
Procedure, shortened: as §1

Sequence of UniProt Q9HCG7 (Q9HCG7 whole entry, looked up): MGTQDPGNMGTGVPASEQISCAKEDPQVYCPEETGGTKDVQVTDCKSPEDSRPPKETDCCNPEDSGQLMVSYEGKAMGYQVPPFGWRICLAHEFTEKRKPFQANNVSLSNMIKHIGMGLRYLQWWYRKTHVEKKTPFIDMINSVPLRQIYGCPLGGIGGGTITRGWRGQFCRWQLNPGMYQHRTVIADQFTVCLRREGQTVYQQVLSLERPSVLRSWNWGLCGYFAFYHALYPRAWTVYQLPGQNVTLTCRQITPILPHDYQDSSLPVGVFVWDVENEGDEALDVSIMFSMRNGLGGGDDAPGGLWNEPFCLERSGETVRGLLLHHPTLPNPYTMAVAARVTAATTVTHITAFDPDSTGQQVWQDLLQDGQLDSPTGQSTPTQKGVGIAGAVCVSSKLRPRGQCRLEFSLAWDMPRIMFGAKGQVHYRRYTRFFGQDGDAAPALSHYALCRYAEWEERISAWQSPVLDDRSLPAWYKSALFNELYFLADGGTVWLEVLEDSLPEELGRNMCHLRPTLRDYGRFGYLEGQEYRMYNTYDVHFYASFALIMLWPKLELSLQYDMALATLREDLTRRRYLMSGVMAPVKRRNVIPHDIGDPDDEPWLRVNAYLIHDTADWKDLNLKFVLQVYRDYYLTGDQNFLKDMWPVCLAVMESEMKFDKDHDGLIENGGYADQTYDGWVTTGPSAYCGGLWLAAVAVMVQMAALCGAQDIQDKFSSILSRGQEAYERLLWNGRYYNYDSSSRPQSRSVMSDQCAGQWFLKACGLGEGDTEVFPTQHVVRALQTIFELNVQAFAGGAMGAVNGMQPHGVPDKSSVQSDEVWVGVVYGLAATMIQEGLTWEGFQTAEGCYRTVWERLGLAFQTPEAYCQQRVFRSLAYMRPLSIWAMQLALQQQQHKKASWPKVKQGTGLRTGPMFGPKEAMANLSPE
Sequence of UniProt Q14C86 (Q14C86 whole entry, looked up): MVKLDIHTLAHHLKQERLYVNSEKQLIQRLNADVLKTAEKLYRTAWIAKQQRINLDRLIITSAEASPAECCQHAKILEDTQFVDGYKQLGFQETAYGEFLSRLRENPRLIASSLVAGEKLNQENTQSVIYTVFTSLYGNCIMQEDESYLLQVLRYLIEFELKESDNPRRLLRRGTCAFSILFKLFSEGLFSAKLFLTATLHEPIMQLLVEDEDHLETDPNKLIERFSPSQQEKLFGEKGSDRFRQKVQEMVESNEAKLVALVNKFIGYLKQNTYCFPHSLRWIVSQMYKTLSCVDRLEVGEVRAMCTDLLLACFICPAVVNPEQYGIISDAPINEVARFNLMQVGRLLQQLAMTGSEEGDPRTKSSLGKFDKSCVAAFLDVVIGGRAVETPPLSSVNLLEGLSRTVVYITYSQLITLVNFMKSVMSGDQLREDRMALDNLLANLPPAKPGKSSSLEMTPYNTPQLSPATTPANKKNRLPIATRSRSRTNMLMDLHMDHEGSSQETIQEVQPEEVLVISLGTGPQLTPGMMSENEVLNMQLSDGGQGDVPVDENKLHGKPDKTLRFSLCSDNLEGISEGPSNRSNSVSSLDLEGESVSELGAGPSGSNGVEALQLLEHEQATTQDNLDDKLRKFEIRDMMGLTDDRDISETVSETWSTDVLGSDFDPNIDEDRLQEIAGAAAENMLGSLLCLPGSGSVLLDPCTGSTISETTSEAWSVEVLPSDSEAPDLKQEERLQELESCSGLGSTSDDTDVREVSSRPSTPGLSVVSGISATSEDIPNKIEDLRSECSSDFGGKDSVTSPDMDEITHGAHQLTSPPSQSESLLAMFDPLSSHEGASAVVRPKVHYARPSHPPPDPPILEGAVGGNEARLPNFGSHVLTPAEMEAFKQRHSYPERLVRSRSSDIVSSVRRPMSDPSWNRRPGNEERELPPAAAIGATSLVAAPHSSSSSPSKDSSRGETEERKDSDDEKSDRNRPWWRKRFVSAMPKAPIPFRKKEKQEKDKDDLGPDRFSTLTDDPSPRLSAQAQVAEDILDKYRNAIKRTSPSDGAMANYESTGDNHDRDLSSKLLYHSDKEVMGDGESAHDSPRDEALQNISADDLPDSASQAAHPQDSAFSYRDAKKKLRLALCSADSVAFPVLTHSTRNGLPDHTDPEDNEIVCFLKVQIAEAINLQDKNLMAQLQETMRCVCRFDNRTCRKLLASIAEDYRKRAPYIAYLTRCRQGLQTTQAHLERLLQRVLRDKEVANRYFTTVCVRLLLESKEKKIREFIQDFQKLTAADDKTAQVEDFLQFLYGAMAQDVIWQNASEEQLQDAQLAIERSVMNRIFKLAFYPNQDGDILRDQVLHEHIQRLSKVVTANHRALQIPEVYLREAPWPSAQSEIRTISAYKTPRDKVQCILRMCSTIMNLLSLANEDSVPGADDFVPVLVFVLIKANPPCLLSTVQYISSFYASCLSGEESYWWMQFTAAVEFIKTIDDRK
Sequence of UniProt O95718 (O95718 whole entry, looked up): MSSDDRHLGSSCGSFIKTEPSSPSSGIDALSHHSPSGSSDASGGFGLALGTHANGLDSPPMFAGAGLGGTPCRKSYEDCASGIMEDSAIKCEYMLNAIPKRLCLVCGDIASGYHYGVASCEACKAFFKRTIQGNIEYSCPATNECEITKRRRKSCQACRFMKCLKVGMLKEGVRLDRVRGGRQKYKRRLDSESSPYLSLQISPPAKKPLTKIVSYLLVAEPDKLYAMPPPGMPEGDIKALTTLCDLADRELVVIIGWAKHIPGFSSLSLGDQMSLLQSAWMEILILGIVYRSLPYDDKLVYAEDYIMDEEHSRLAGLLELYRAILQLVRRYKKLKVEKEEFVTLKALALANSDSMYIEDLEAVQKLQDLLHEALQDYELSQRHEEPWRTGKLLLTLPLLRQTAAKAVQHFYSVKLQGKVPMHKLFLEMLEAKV
Sequence of UniProt Q9H8W3 (Q9H8W3 whole entry, looked up): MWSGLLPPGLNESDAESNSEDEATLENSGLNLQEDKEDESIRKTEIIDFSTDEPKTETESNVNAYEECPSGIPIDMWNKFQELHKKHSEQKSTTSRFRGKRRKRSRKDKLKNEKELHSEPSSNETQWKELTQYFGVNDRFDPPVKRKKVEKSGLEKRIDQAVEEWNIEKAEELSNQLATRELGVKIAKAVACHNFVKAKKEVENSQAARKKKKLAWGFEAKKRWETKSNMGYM
Sequence of UniProt Q9UKR5 (Q9UKR5 whole entry, looked up): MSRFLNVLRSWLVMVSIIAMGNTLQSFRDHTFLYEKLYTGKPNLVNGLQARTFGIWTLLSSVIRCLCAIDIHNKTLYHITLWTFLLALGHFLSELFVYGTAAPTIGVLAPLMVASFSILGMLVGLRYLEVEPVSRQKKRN
Sequence of UniProt Q9UI10 (Q9UI10 whole entry, looked up): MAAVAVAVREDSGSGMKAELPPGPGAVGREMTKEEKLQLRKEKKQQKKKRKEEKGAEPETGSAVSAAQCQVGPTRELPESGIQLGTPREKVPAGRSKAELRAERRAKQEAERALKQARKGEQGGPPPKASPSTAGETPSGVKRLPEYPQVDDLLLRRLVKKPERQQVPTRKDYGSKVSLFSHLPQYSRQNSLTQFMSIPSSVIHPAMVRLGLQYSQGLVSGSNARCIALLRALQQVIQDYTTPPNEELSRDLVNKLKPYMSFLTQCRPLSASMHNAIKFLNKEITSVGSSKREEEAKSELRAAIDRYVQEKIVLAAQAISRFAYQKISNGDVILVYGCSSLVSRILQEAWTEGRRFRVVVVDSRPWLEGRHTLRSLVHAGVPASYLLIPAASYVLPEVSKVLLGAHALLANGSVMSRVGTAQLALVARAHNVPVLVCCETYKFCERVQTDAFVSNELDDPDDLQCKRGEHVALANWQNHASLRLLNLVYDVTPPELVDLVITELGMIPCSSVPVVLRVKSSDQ
Sequence of UniProt P0C2W1 (P0C2W1 whole entry, looked up): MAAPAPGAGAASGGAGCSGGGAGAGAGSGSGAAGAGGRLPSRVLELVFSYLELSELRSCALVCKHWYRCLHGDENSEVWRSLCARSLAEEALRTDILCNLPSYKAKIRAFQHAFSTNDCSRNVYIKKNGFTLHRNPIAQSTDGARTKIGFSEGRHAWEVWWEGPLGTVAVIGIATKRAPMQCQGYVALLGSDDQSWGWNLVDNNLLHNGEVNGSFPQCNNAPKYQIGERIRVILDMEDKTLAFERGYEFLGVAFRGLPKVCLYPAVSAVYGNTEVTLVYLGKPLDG
Sequence of UniProt Q9P0K8 (Q9P0K8 whole entry, looked up): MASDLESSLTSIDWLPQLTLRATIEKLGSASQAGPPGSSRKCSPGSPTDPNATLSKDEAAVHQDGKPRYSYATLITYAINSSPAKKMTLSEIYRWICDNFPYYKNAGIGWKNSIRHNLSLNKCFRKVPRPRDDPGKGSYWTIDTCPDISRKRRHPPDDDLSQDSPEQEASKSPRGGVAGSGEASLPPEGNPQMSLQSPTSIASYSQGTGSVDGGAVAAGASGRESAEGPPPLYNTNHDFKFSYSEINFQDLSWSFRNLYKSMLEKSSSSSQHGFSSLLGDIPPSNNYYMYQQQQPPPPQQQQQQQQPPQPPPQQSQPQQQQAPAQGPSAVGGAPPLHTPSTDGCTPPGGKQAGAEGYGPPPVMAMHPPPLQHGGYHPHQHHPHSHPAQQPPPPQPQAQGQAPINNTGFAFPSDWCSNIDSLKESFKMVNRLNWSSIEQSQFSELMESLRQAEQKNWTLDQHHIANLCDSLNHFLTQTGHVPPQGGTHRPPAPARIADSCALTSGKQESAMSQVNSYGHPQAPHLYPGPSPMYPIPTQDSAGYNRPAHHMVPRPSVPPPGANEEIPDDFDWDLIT
Sequence of UniProt Q9Y6B2 (Q9Y6B2 whole entry, looked up): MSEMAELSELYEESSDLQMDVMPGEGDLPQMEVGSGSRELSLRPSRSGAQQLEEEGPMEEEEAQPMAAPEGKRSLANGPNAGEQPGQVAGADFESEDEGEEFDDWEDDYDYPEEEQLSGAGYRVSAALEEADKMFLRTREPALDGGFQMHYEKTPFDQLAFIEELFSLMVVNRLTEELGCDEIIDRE

Row | Target | log2 fold change [1] | log2 fold change [2] | log2 fold change [3] | log2 fold change [4] | log2 fold change [5] | log2 fold change [6] | log2 fold change [7] | log2 fold change [8] | log2 fold change [9] | log2 fold change [10] | log2 fold change [11] | log2 fold change [12] | log2 fold change [13] | log2 fold change [14] | log2 fold change [15] | log2 fold change [16] | log2 fold change [17] | log2 fold change [18] | log2 fold change [19] | log2 fold change [20]
1 | GART (UniProt C9JZG2) | -0.071 | 0.018 | 0.038 | 0.088 | 0.121 | -0.056 | 0.281 | -0.131 | 0.019 | -0.245 | -0.371 | 0.02 | 0.037 | 0.166 | 0.026 | 0.19 | – | – | – | –
2 | FMNL2 isoform 3 (UniProt Q96PY5) | – | 0.108 | – | – | 0.073 | 0.119 | 0.241 | -0.077 | – | -0.17 | – | – | – | 0.091 | – | – | 0.011 | 0.044 | -0.085 | –
3 | FNDC3A (UniProt Q9Y2H6) | -0.017 | -0.237 | – | – | -0.141 | – | -0.214 | – | – | 0.036 | -0.808 (active) | 0.42 | – | 0.143 | – | 0.126 | 0.014 | – | – | –
4 | GBA2 (UniProt Q9HCG7) | -0.046 | -0.032 | -0.052 | 0.079 | -0.004 | 0.013 | 0.2 | -0.062 | -0.012 | 0.014 | -0.094 | -0.009 | -0.138 | 0.055 | -0.199 | 0.054 | 0.073 | -0.098 | 0.06 | –
5 | DYRK1A isoform 2 (UniProt Q13627) | 0.225 | 0.023 | – | – | – | – | – | – | -0.166 | -0.071 | -0.171 | 0.014 | – | 0.092 | 0.145 | 0.034 | 0.148 | – | – | –
6 | EHHADH (UniProt Q08426) | 0.013 | 0.039 | 0.035 | -0.426 | 0.065 | -0.005 | 0.012 | -0.037 | 0.143 | -0.001 | 0.016 | -0.117 | 0.045 | 0.048 | 0.06 | 0 | -0.024 | 0.101 | 0.051 | –
7 | DST isoform 3 (UniProt Q03001) | 0.386 | – | 0.008 | -0.004 | – | – | – | – | 0.049 | – | 1.39 (active) | -0.243 | -0.056 | – | -0.118 | -0.224 | -0.061 | – | – | –
8 | EIF2B4 (UniProt Q9UI10) | – | 0.006 | 0.114 | -0.1 | -0.039 | -0.008 | 0.074 | -0.003 | 0.038 | -0.057 | – | – | -0.314 (active) | -0.019 | -0.04 | – | -0.004 | -0.058 | -0.032 | 0.03
9 | EPB41, A0A2R8Y783 | -0.248 | – | -0.523 | 0.118 | – | 0.029 | – | -0.063 | 0.04 | – | 0.121 | -0.066 | 0.061 | – | 0.04 | -0.006 | – | -0.13 | -0.089 | 0.05
10 | EID1 (UniProt Q9Y6B2) | -0.061 | -0.004 | -0.057 | 0.072 | -0.067 | – | 0.022 | – | – | – | -0.02 | 0.108 | -0.043 | – | – | 0.069 | 0.036 | 0.046 | 0.604 (active) | –
11 | FBXO45 (UniProt P0C2W1) | -0.047 | -0.162 | -0.062 | -0.035 | 0.003 | 0.02 | -0.002 | -0.067 | -0.034 | -0.123 | -0.081 | -0.031 | 0.115 | 0.017 | -0.272 | 0.091 | -0.035 | – | – | -0.009
12 | GAPVD1 (UniProt Q14C86) | – | – | – | – | – | 0.071 | – | 0.03 | -0.138 | – | – | – | – | – | 0.014 | – | – | – | – | –
13 | EVI5L isoform 2 (UniProt Q96CN4) | -0.293 | – | – | – | – | – | – | – | – | – | 0.022 | 0.062 | – | – | – | 0.049 | – | – | – | –
14 | GC isoform 3 (UniProt P02774) | 0.105 | 0.087 | -0.018 | -0.049 | – | – | – | – | – | 0.029 | 0.173 | -0.025 | -0.004 | -0.081 | – | -0.075 | – | 0.244 | 0.133 | -0.003
15 | FAT2 (UniProt Q9NYQ8) | -0.214 | -0.083 | -0.092 | 0.104 | -0.023 | 0.043 | 0.013 | -0.027 | -0.015 | -0.512 | -0.366 | 0.182 | 0.055 | -0.094 | -0.244 | 0.407 | -0.123 | – | – | -0.034
16 | GIPC3 (UniProt Q8TF64) | -0.108 | -0.071 | 0.028 | 0.05 | -0.194 | 0.008 | 0.073 | 0.157 | -0.055 | -0.103 | -0.033 | 0.124 | -0.097 | 0 | -0.035 | 0.083 | 0.055 | -0.157 | 0.05 | –
17 | ERG28 (UniProt Q9UKR5) | 0.304 | – | 0.055 | -0.062 | – | -0.024 | – | 0.008 | 0.049 | – | 0.593 (active) | -0.349 | -0.11 | – | 0.041 | -0.392 | – | -0.037 | 0.014 | –
18 | ESRRB isoform 1 (UniProt O95718) | 0.233 | -0.269 | – | – | – | – | – | – | 0.05 | – | 0.438 | -0.437 | – | – | 0.028 | -0.308 | -0.011 | – | – | –
19 | DTL (UniProt Q9NZJ0) | -0.008 | -0.072 | – | – | -0.038 | – | 0.043 | – | -0.026 | -0.035 | 0.059 | -0.053 | – | 0.064 | -0.099 | 0.006 | -0.003 | -0.092 | 0.174 | 0.071
20 | EIF3I (UniProt Q5TFK1) | 0.053 | – | – | – | 0.159 | 0.613 | 0.233 | -0.063 | – | – | 0.137 | 0.052 | – | – | – | 0.112 | – | – | – | –
21 | FAM204A (UniProt Q9H8W3) | -0.139 | -0.036 | – | – | – | – | – | – | – | -0.053 | 0.412 | 0.045 | – | 0.154 | – | -0.077 | 0.018 | – | – | 0.146
22 | EIF2B5, A0A3B3ITK8 | – | – | – | – | -0.014 | -0.03 | -0.08 | -0.108 | – | – | – | – | – | – | – | – | – | – | – | –
23 | EPS8L2 (UniProt Q9H6S3) | -0.009 | 0.078 | 0.096 | -0.037 | 0.01 | -0.036 | -0.149 | 0.044 | -0.03 | -0.012 | -0.068 | 0.061 | -0.258 | -0.046 | -0.101 | 0.207 | -0.016 | 0.031 | -0.086 | –
24 | EPN2 (UniProt I3L356) | -0.108 | – | – | – | -0.253 | -0.02 | 0.321 | 0.014 | -0.054 | – | -0.361 | 0.081 | – | – | 0.031 | 0.146 | – | – | – | –
25 | FAT1 (UniProt Q14517) | -0.14 | 0.18 | 0.029 | 0.047 | – | 0.094 | – | -0.129 | – | -0.109 | 0.079 | 0.027 | -0.139 | 0.475 | – | 0.072 | 0 | – | – | –
26 | EPB41 isoform 4 (UniProt P11171) | -0.014 | 0.012 | – | – | -0.09 | -0.153 | -0.096 | 0.014 | – | -0.038 | 0.012 | -0.004 | – | 0.046 | – | -0.024 | -0.089 | – | – | –
27 | FOXJ2 (UniProt Q9P0K8) | 0.006 | -0.114 | -0.081 | 0.022 | -0.308 | – | 0.057 | – | 0.043 | – | -0.037 | 0.044 | 0.127 | – | -0.224 | 0.056 | 0.021 | 0.053 | 0.039 | –
